Results as given in PubChem BioAssay AID1159580 (chemical genetic matrix, 2015).
“And” between values parts separate entries of the source, which are not always exact repeats. Identical values can stand only once. The campaign covered roughly 5,500 compounds. About 2,000 (36%) were called active. Not shown: some 18% with an inconclusive outcome. Cut-off read from the data, not from the text of the source: active = normalized growth mostly below about 0.91 (no sharp cut-off); inconclusive = no clear call, values can overlap the other calls; inactive = mostly above about 0.92. This is one part of the list.

Assay: chemical genetic growth profiling, strain panel (AID 1159580);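 note: tested at 20 µM; growth read once vehicle control cultures reached saturation at 30 °C; 1 = growth at the plate median or of vehicle wells; lower values mean less growth of the strain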
Conditions: S. cerevisiae deletion strains, growth OD

Measured: normalized growth

O=[N+]([O-])c1cc(O)c(O)c([N+](=O)[O-])c1
inactive: locus YAL021C, strain ccr4, stronger effect = lower value 1.01 | locus YAL026C, strain drs2, stronger effect = lower value 1.01 | locus YAL030W, strain snc1, stronger effect = lower value 1.02 | locus YAL040C, strain CLN3, stronger effect = lower value 0.986 | locus YBL061C, strain skt5, stronger effect = lower value 1.01 | locus YBR009C, strain hhf1, stronger effect = lower value 1.07 | locus YBR021W, strain FUR4, stronger effect = lower value 0.953 | locus YBR023C, strain chs3, stronger effect = lower value 1.03 | locus YBR171W, strain sec66, stronger effect = lower value 1.01 | locus YBR229C, strain ROT2, stronger effect = lower value 1.01 | locus YBR231C, strain swc5, stronger effect = lower value 0.983 | locus YBR279W, strain paf1, stronger effect = lower value 1.03 | locus YCL011C, strain gbp2, stronger effect = lower value 1.03 | locus YCL016C, strain dcc1, stronger effect = lower value 1.05 | locus YCL029C, strain bik1, stronger effect = lower value 0.984 | locus YCL061C, strain MRC1 (second series), stronger effect = lower value 0.993 | locus YCL061C, strain MRC1, stronger effect = lower value 1.03 | locus YCL069W, strain vba3, stronger effect = lower value 1.01 | locus YCR088W, strain abp1, stronger effect = lower value 1 | locus YDL005C, strain med2, stronger effect = lower value 1.02 | locus YDL035C, strain GPR1, stronger effect = lower value 1 | locus YDL040C, strain nat1, stronger effect = lower value 1.02 | locus YDL074C, strain BRE1, stronger effect = lower value 1.01 | locus YDL101C, strain DUN1, stronger effect = lower value 1.01 | locus YDL185W, strain tfp1, stronger effect = lower value 0.967 | locus YDL192W, strain arf1, stronger effect = lower value 0.988 | locus YDR001C, strain nth1, stronger effect = lower value 0.998 | locus YDR069C, strain doa4, stronger effect = lower value 0.996 | locus YDR101C, strain arx1, stronger effect = lower value 0.997 | locus YDR137W, strain rgp1, stronger effect = lower value 0.982 | locus YDR150W, strain NUM1, stronger effect = lower value 1.01 | locus YDR159W, strain sac3, stronger effect = lower value 0.957 | locus YDR162C, strain NBP2, stronger effect = lower value 0.999 | locus YDR195W, strain ref2 0.992 | locus YDR297W, strain sur2, stronger effect = lower value 1.01 | locus YDR318W, strain mcm21, stronger effect = lower value 0.987 | locus YDR334W, strain swr1, stronger effect = lower value 1.01 | locus YDR335W, strain msn5, stronger effect = lower value 1.01 | locus YDR363W, strain ESC2, stronger effect = lower value 1.06 | locus YDR388W, stronger effect = lower value 0.978 | locus YDR392W, strain spt3, stronger effect = lower value 1.08 | locus YDR502C, strain sam2, stronger effect = lower value 1 | locus YEL003W, strain gim4, stronger effect = lower value 1.02 | locus YEL037C, strain rad23, stronger effect = lower value 1.01 | locus YEL061C, strain CIN8 (second series), stronger effect = lower value 1 | locus YEL061C, strain CIN8, stronger effect = lower value 1 | locus YER002W, strain NOP16, stronger effect = lower value 0.996 | locus YER015W, strain faa2, stronger effect = lower value 1.01 | locus YER016W, strain bim1, stronger effect = lower value 0.995 | locus YER110C, stronger effect = lower value 0.99 | locus YER111C, strain swi4, stronger effect = lower value 1 | locus YER155C, strain BEM2 (second series), stronger effect = lower value 0.992 | locus YER155C, strain BEM2, stronger effect = lower value 0.993 | locus YER167W, strain BCK2, stronger effect = lower value 1.02 | locus YFR010W, strain ubp6, stronger effect = lower value 1.01 | locus YGL078C, strain dbp3, stronger effect = lower value 0.976 | locus YGL086W, strain mad1, stronger effect = lower value 1 | locus YGL167C, strain pmr1, stronger effect = lower value 1.02 | locus YGL173C, strain kem1, stronger effect = lower value 1.01 | locus YGL227W, strain vid30, stronger effect = lower value 1.01 | locus YGL240W, strain doc1, stronger effect = lower value 0.998 | locus YGL248W, strain PDE1, stronger effect = lower value 1.03 | locus YGL253W, strain hxk2, stronger effect = lower value 0.959 | locus YGR078C, strain PAC10, stronger effect = lower value 1.01 and 0.977 | locus YGR135W, strain pre9, stronger effect = lower value 0.969 | locus YGR229C, strain SMI1, stronger effect = lower value 0.983 | locus YGR252W, strain gcn5, stronger effect = lower value 0.849 | locus YHR013C, strain ard1, stronger effect = lower value 1.05 | locus YHR027C, strain rpn1, stronger effect = lower value 1.01 | locus YHR030C, strain SLT2, stronger effect = lower value 0.996 | locus YHR079C, strain IRE1 (second series), stronger effect = lower value 0.994 | locus YHR094C, strain hxt1, stronger effect = lower value 0.972 | locus YHR129C, strain ARP1, stronger effect = lower value 1 | locus YHR142W, strain chs7, stronger effect = lower value 1.01 | locus YHR200W, strain rpn10, stronger effect = lower value 0.991 | locus YIL066C, strain RNR3, stronger effect = lower value 1.01 | locus YIL073C, strain SPO22, stronger effect = lower value 0.99 | locus YIL125W, strain kgd1, stronger effect = lower value 0.972 | locus YIR030C, strain dcg1, stronger effect = lower value 0.976 | locus YJL092W, strain hpr5, stronger effect = lower value 1.02 | locus YJL095W, strain BCK1 (second series), stronger effect = lower value 1.02 | locus YJL095W, strain BCK1, stronger effect = lower value 0.987 | locus YJL115W, strain asf1, stronger effect = lower value 1.01 | locus YJL129C, strain trk1, stronger effect = lower value 1.01 | locus YJL134W, strain LCB3, stronger effect = lower value 1.01 | locus YJL154C, strain vps35, stronger effect = lower value 1.01 | locus YJL164C, strain tpk1, stronger effect = lower value 1.06 | locus YJL166W, strain qcr8, stronger effect = lower value 1.01 | locus YJL168C, strain set2, stronger effect = lower value 0.978
